One may read the viability as a read-out of living cells in per cent, often relative to untreated cells.

Active and inactive are the calls of the source.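 Rule for the calls, unless noted: active = normalized viability below 100% at a tested concentration; inactive = the rest.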

Assay [1] can be described thus: ovarian cancer cell viability with rucaparib, profiling panel, oncology-focused library, rucaparib conditional (AID 1508598). The following applies: patient-derived ovarian cancer cells, CellTiter-Glo viability, 144 h, stronger effect = lower value.
A short description of assay [2]: kinase inhibitors against Plasmodium liver-stage infection, cell-based, known kinase inhibitor set, luminescence, hepatoma host viability (AID 624392; call rule not given here;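 note: infected cells incubated roughly two days before readout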). The following applies: Plasmodium liver stage in hepatoma cells, luciferase luminescence, concentration not given here; liver cell % of control: measured here: host liver cell viability; parasite % of control: stronger effect = lower value.

Assay [3] can be described thus: modulators of glucocorticoid suppression of NF-kB, cell-based, luciferase, IL-1B stimulus, dexamethasone (AID 624486; call rule not given here;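 for percent of negative control (+Dex): 100% = mean signal of vehicle control wells on the plate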). The following applies: NF-kB luciferase reporter, IL-1B + dexamethasone, luminescence; percent of negative control (+Dex): actives lie on both sides, concentration not given here; z-score: measured here: IL-1B alone, no Dex. On the technique in general: Reporter assays use an easily measured gene product as a stand-in for the process of interest.

Assay [4] is described as follows: kinase inhibitors altering Pseudomonas killing of worms, whole organism (AID 651566; call rule not given here;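 note: tested at 14 µM; sign flipped so higher z means a lower ratio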). The note with it: C. elegans killed by P. aeruginosa, survival ratio.
Assay [5] in a line: activators of macrophage pro-inflammatory response, cell-based, murine, luminescence (AID 652131; call rule not given here). The following applies: murine macrophage pro-inflammatory reporter, stronger effect = higher value.
Assay [6] is described as follows: survival rescue of mitochondrial mutant cells in low glucose, primary screen, MELAS cybrids, Rieske KO mouse fibroblasts, CellTiter-Glo (AID 1508586;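 active = mean z-score across replicates of 1.96 or higher in either the MELAS or the Rieske mutant cell line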;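 note: z relative to plate mean and SD of compound and empty wells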).
The mark [7] stands for this setting: at 5 µM, OCI-P5x cells, with rucaparib 20 µM, 100% = cells with rucaparib alone.
Where [8] appears, read: at 5 µM, OCI-P5x cells, without rucaparib.
Where [9] appears, read: at 0.000305 µM, OCI-C5x cells, with rucaparib 10 µM, 100% = cells with rucaparib alone.
Where [10] appears, read: at 0.000305 µM, OCI-C5x cells, without rucaparib.
[11] abbreviates: at 0.000305 µM, OCI-P5x cells, with rucaparib 20 µM, 100% = cells with rucaparib alone.
Setting [12] is: at 0.000305 µM, OCI-P5x cells, without rucaparib.
Setting [13] is: at 0.00122 µM, OCI-C5x cells, with rucaparib 10 µM, 100% = cells with rucaparib alone.
Setting [14] is: at 0.00122 µM, OCI-C5x cells, without rucaparib.
Where [15] appears, read: at 0.00122 µM, OCI-P5x cells, with rucaparib 20 µM, 100% = cells with rucaparib alone.
The mark [16] stands for this setting: at 0.00122 µM, OCI-P5x cells, without rucaparib.
The mark [17] stands for this setting: at 0.00488 µM, OCI-C5x cells, with rucaparib 10 µM, 100% = cells with rucaparib alone.
Setting [18] is: at 0.00488 µM, OCI-C5x cells, without rucaparib.
Setting [19] is: at 0.00488 µM, OCI-P5x cells, with rucaparib 20 µM, 100% = cells with rucaparib alone.
Where [20] appears, read: at 0.00488 µM, OCI-P5x cells, without rucaparib.
Setting [21] is: at 0.0195 µM, OCI-C5x cells, with rucaparib 10 µM, 100% = cells with rucaparib alone.
Where [22] appears, read: at 0.0195 µM, OCI-C5x cells, without rucaparib.
[23] abbreviates: at 0.0195 µM, OCI-P5x cells, with rucaparib 20 µM, 100% = cells with rucaparib alone.
The mark [24] stands for this setting: at 0.0195 µM, OCI-P5x cells, without rucaparib.
[25] abbreviates: at 0.0781 µM, OCI-C5x cells, with rucaparib 10 µM, 100% = cells with rucaparib alone.
Setting [26] is: at 0.0781 µM, OCI-C5x cells, without rucaparib.
The mark [27] stands for this setting: at 0.0781 µM, OCI-P5x cells, with rucaparib 20 µM, 100% = cells with rucaparib alone.
The mark [28] stands for this setting: at 0.0781 µM, OCI-P5x cells, without rucaparib.
Setting [29] is: at 0.313 µM, OCI-C5x cells, with rucaparib 10 µM, 100% = cells with rucaparib alone.
Setting [30] is: at 0.313 µM, OCI-C5x cells, without rucaparib.
Where [31] appears, read: at 0.313 µM, OCI-P5x cells, with rucaparib 20 µM, 100% = cells with rucaparib alone.
[32] abbreviates: at 0.313 µM, OCI-P5x cells, without rucaparib.
Setting [33] is: at 1.25 µM, OCI-C5x cells, with rucaparib 10 µM, 100% = cells with rucaparib alone.
The mark [34] stands for this setting: at 1.25 µM, OCI-C5x cells, without rucaparib.
Setting [35] is: at 1.25 µM, OCI-P5x cells, with rucaparib 20 µM, 100% = cells with rucaparib alone.
The mark [36] stands for this setting: at 1.25 µM, OCI-P5x cells, without rucaparib.
The mark [37] stands for this setting: at 5 µM, OCI-C5x cells, with rucaparib 10 µM, 100% = cells with rucaparib alone.
Where [38] appears, read: at 5 µM, OCI-C5x cells, without rucaparib.

Consider `C[C@H]1C[C@H]2[C@@H]3CCC4=CC(=O)C=C[C@]4(C)[C@@H]3C(=O)C[C@]2(C)[C@]1(O)C(=O)CO`, for which the viability in assay [1] (setting [7]) is 112% (inactive); in assay [1] (setting [8]), 125% (inactive).

In assay [2], `NC(=O)c1cc(-c2ccc(F)cc2)cc(-c2ccncc2)c1N` yielded a liver cell % of control of 110%. Further, in assay [2], the parasite % of control was 93.1% (inactive). Besides, in assay [3], the percent of negative control (+Dex) was 92.5% (inactive). Moreover, the z-score in assay [3] is 0.27; in assay [4], 0.64 (inactive); in assay [5], -0.928 (inactive); in assay [6] (MELAS cybrid survival, CellTiter-Glo 48 h, stronger effect = higher value), -0.833 (inactive); in assay [6] (Rieske KO mouse fibroblast survival, CellTiter-Glo 72 h) it was 0.289.

For `CC(C)CC(CC(=O)NO)C(=O)N[C@@H](Cc1ccc2ccccc2c1)C(=O)N[C@@H](C)C(=O)NCCN` (some centres undefined), the viability in assay [1] (setting [9]) was 123% (inactive); in assay [1] (setting [10]), 120% (inactive); in assay [1] (setting [11]) it was 90.2% (active); in assay [1] (setting [12]) it was 101% (inactive); in assay [1] (setting [13]) it was 111% (inactive); in assay [1] (setting [14]), 110% (inactive). Further, the viability in assay [1] (setting [15]) is 88.9% (active); in assay [1] (setting [16]), 99.8% (active); in assay [1] (setting [17]), 123% (inactive); in assay [1] (setting [18]), 118% (inactive); in assay [1] (setting [19]), 92% (active); in assay [1] (setting [20]), 94.4% (active). In addition, the viability is 123% (inactive) in assay [1] (setting [21]); 120% (inactive) in assay [1] (setting [22]); 84.6% (active) in assay [1] (setting [23]); 100% (active) in assay [1] (setting [24]); 132% (inactive) in assay [1] (setting [25]); 102% (inactive) in assay [1] (setting [26]). For the same molecule, the viability is 90% (active) in assay [1] (setting [27]); 92.6% (active) in assay [1] (setting [28]); 114% (inactive) in assay [1] (setting [29]); 114% (inactive) in assay [1] (setting [30]); 91.3% (active) in assay [1] (setting [31]); 92.3% (active) in assay [1] (setting [32]). Further, the viability is 134% (inactive) in assay [1] (setting [33]); 112% (inactive) in assay [1] (setting [34]); 85.1% (active) in assay [1] (setting [35]); 86% (active) in assay [1] (setting [36]); 112% (inactive) in assay [1] (setting [37]); 110% (inactive) in assay [1] (setting [38]). In addition, the viability is 78.6% (active) in assay [1] (setting [7]) and 88.3% (active) in assay [1] (setting [8]).

`Cc1[nH]c(C=C2C(=O)Nc3ccc(S(=O)(=O)Cc4c(Cl)cccc4Cl)cc32)c(C)c1C(=O)N1CCC[C@@H]1CN1CCCC1`: the viability was 124% (inactive) in assay [1] (setting [9]); 124% (inactive) in assay [1] (setting [10]); 74% (active) in assay [1] (setting [11]); 47.4% (active) in assay [1] (setting [12]); 122% (inactive) in assay [1] (setting [13]); 115% (inactive) in assay [1] (setting [14]). The viability in assay [1] (setting [15]) was 87.5% (active); in assay [1] (setting [16]), 57.1% (active); in assay [1] (setting [17]), 116% (inactive); in assay [1] (setting [18]) it was 121% (inactive); in assay [1] (setting [19]) it was 105% (inactive); in assay [1] (setting [20]), 101% (inactive). For the same molecule, the viability is 107% (inactive) in assay [1] (setting [21]); 111% (inactive) in assay [1] (setting [22]); 93.6% (active) in assay [1] (setting [23]); 91.6% (active) in assay [1] (setting [24]); 106% (inactive) in assay [1] (setting [25]); 113% (inactive) in assay [1] (setting [26]). The viability in assay [1] (setting [27]) is 96% (active); in assay [1] (setting [28]) it was 89.5% (active); in assay [1] (setting [29]) it was 123% (inactive); in assay [1] (setting [30]) it was 110% (inactive); in assay [1] (setting [31]), 93% (active); in assay [1] (setting [32]) it was 94.4% (active). Moreover, the viability was 122% (inactive) in assay [1] (setting [33]); 136% (inactive) in assay [1] (setting [34]); 90.6% (active) in assay [1] (setting [35]); 87% (active) in assay [1] (setting [36]); 109% (inactive) in assay [1] (setting [37]); 116% (inactive) in assay [1] (setting [38]). The values for the viability in assay [1] (setting [7]) and in assay [1] (setting [8]) were 1.25% (active) and 52.5% (active), respectively.

The record behind these values is PubChem BioAssay.
